From PubChem
A selection: hits, their analogues and other compounds. The true share with any hit is near 11%.
AmpC inh detg: qHTS Inhibitors of AmpC Beta-Lactamase (assay with detergent); P00811; AmpC hydrolysis of nitrocefin, absorbance 480 nm, 0.01% Triton; Potency, µM (doses to about 114 µM), inactives show at the highest dose activity change, negative = inhibition, actives largely listed as inhibitors; hit rate 0.041% among 370,000; AID 485294, 2010;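 also: 0% = no-compound wells and -100% = no-enzyme wells; nearly all actives have a fitted effect of over 25% in size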
Target sequence (P00811 whole entry, looked up): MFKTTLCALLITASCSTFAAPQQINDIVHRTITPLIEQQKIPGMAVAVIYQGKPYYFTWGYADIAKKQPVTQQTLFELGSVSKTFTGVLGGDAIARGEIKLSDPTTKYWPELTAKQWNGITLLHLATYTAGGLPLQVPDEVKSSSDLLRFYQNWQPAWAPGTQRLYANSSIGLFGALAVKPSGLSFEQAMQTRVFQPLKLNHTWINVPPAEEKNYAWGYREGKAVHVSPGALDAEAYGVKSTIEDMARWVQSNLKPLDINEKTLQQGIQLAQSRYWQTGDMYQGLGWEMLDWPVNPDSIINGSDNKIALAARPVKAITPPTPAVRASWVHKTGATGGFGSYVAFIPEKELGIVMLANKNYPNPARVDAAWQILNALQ
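20 mM phosphate pH 7.0 + 0.01% (detergent screen) or 0.0001% Triton X-100; 5.3 nM AmpC reagent; cpd preinc 15 min RT; nitrocefin (800 uM stock) to start; A480 q20 s × 4 min; Activity was normalised to no-enzyme and no-compound control wells.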
Pf growth 96h: Primary qHTS for delayed death inhibitors of the malarial parasite plastid, 96 hour incubation; P. falciparum luciferase reporter growth, 96 h; Potency, µM (series often up to 28.7 µM), inactives show at the highest dose activity change, negative = inhibition, hits mostly inhibitors; hit rate 6.9% among 320,000; AID 504834, 2011
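Plates of compound plus infected erythrocytes (2% hematocrit, 0.05% parasitemia final) incubate 96 hours, 37 C, 5% CO2. Detection reagent added; reduced luminescence from the parasites' luciferase reporter flags inhibition.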
HCV inhibitor: qHTS Assay for Inhibitors of Hepatitis C Virus (HCV); Huh7.5.1 HCVcc-Cre infection, luciferase reporter, 44 h; Potency, µM (series often up to 41.8 µM), inactives show top-dose activity change, negative = inhibition, actives largely listed as inhibitors; hit rate 3.4% among 340,000; AID 651820, 2012
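Reporter virus HCVcc-Cre (~0.5 moi) infects cells exposed to compound; seeding density 1,000 cells/well with 4 h settling beforehand. Luminescence, 15 sec read, taken 44 h post-infection following a 15 min RT substrate incubation.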
Pf growth 48h: Primary qHTS for delayed death inhibitors of the malarial parasite plastid, 48 hour incubation; P. falciparum luciferase growth in erythrocytes, 48 h; Potency, µM (series often up to 28.7 µM), without a hit: top-dose activity change, negative = inhibition, actives largely listed as inhibitors; hit rate 5.9% among 310,000
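Compounds are pin-transferred into medium, infected erythrocytes (2% hematocrit, 0.1% parasitemia final) are added, and plates sit one parasite generation at 37 C in 5% CO2. Detection reagent is then added and luminescence measured.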
AMA1-RON2 inh: qHTS for Inhibitors of AMA1-RON; Towards Development of Antimalarial Drug Lead: Primary Screen; Plasmodium falciparum AMA1 (3D7) - RON2 peptide interaction; AlphaScreen AMA1-biotinylated RON2 peptide binding; Potency, µM (series often up to 58.2 µM), for inactives: top-dose activity change, negative = inhibition, most hits filed as inhibitors; hit rate 0.2% among 360,000; AID 720542, 2013;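 also: 0% = vehicle wells and -100% = peptide control; nearly all actives have a fitted effect of over 45% in size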
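AMA1 (3D7) with his tag at 25 nM final met compounds first, then biotinylated RON2 peptide at 25 nM; detection used donor plus acceptor beads, 10 µg/mL apiece, read by AlphaScreen after 30 min at room temperature.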
AmpC no deterg: qHTS Inhibitors of AmpC Beta-Lactamase (assay without detergent). P00811. AmpC nitrocefin hydrolysis, absorbance 480 nm, 0.0001% Triton. Potency, µM (series often up to 57.1 µM), inactives show at the highest dose activity change, negative = inhibition, hits mostly inhibitors. hit rate 0.52% among 330,000. AID 485341, 2010;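 also: plate controls were no compound for no effect and no enzyme for full effect; nearly all actives have a fitted effect of over 20% in size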
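20 mM phosphate pH 7.0 + 0.01% (detergent screen) or 0.0001% Triton X-100; 5.3 nM AmpC reagent; cpd preinc 15 min RT; nitrocefin (800 uM stock) to start; A480 q20 s × 4 min; Activity was normalised to no-enzyme and no-compound control wells.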
* hit, by the source's call; ? = inconclusive; . = no result shown; [ ] = dose if it differs, or a comment. Calls follow the shape of the dose curve; as a rule, active = well fitted curve in the direction sought with a large enough effect; inconclusive = small, poorly fitted or top-dose-only effect, or another doubt; inactive = no such curve, though single readings can be large; an effect the other way counts as inactive or inconclusive. Unless noted, % is scaled to controls: 0 for no effect and ±100 for the full control effect; potency is read from the fitted curve at half-maximal effect.

SMILES	AmpC inh detg	Pf growth 96h	HCV inhibitor	Pf growth 48h	AMA1-RON2 inh	AmpC no deterg
CCOC(=O)c1[nH]c(C)c(C(=O)OCC)c1C	-3%	45%	?	.	-10%	-2%
COc1ccc(C2c3ccc(O)cc3Oc3ncn4nc(-c5ccco5)nc4c32)cc1OC (stereo not drawn)	5%	-2%	-28%	?	32%	3%
CCCCN(C)CCCNC(=O)CN1C(=O)COc2ccc(S(=O)(=O)N3CCC(C)CC3)cc21	5%	.	.	.	.	.
Cc1ccc(C)c(NC(=O)CN(C)C(=O)c2ccc(-c3cccc(C(F)(F)F)c3)o2)c1	-22%	1.3µM*	-7%	1.9µM*	-14%	14%
Cc1nn(-c2ccccc2)c(N2CCCC2)c1/C=N/NC(=S)Nc1cc(C(F)(F)F)ccc1Cl	2%	4.1µM*	?	12µM*	51%	-48%
Cc1ccc(Cn2c(=N)c(C(=O)NCCN3CCOCC3)cc3c(=O)n4ccccc4nc32)cc1	-4%	?	?	?	61%	-12%
CCN(Cc1ccccc1)S(=O)(=O)c1ccc(C(=O)N(CCCN(C)C)c2nc3cc4c(cc3s2)OCCO4)cc1	?	?	11µM*	?	?	220%
COc1cc(Nc2nc3ccccc3nc2NS(=O)(=O)c2ccc([N+](=O)[O-])cc2)cc(OC)c1OC	2%	?	22µM*	?	57%	99%
COc1ccc(C(CNC(=O)c2ccc(Cl)c(NC(=O)c3cccs3)c2)N2CCCC2)cc1 (stereo not drawn)	-14%	8.3µM*	?	10µM*	-1%	2%
CCOC(=O)N1CCN(C(=O)Nc2ccc(Cl)cc2)CC1	3%	151%	-4%	-18%	-12%	-19%
CCN(CC)S(=O)(=O)c1ccc2oc(C(=O)N3CCc4ccccc4C3)c(C)c2c1	-17%	9.3µM*	-23%	?	1%	7%
Clc1cccc(OCc2nc(-c3ccncc3)no2)c1	-7%	119%	10%	26%[5.75 µM]	-1%	-1%[2.29 µM]
CCNC(=O)Cn1c(-c2cccs2)cc2ccccc21	0%	.	.	.	.	.
CCc1cccc(NC(=O)Cn2c(=O)ccc3cc(S(=O)(=O)N4CCC(C)CC4)ccc32)c1	7%	.	.	.	.	.
COc1ccc(C2=NOC(C(=O)N3CCOCC3)C2)cc1OC (stereo not drawn)	-11%	109%	3%	109%	25%	-19%
C/C=C(/C)C(=O)Nc1cccc(C2=NOC3(C2)C[C@H](C(N)=O)N(C(=O)Cc2ccc([N+](=O)[O-])cc2)C3)c1 (stereo partly drawn)	1%	?	-19%	12µM*	-8%	106%
O=C(NCCCCc1ccccc1)c1cccc(NC(=O)c2ccccc2)c1	.	.	-60%	.	-2%	.
NS(=O)(=O)c1ccc(CNC(=S)NC2CCCC2)cc1	2%	13µM*	19%	4%	-6%	-14%
Cc1ccc(CNC(=O)Cn2c(=O)cc(C(F)(F)F)c3c(C)nn(C)c32)cc1	0%	.	.	.	.	.
COc1ccc(CCNC(=O)CCc2c(C)nc3c4c(C)cc(C)nc4nn3c2C)cc1OC	23%	.	.	.	.	.
Cc1ccc(NC(=O)CSc2nc(=O)n(CCN3CCOCC3)c3c2CCC3)c(C)c1	2%	.	.	.	.	.
CC(C)c1ccc(OCC(=O)NCC(c2ccc(Cl)cc2)N2CCOCC2)cc1 (stereo not drawn)	7%	.	.	.	.	.
Cc1ccc(/C(N)=N/OC(=O)N2CCOCC2)cc1	-2%	1µM*	?	?	11%	-13%
CNS(=O)(=O)c1cn(CC(=O)N2CCN(c3cccc(C)c3C)CC2)cc1S(=O)(=O)NC	24%	.	.	.	.	.
CCN(Cc1ccccc1)C(c1ccc(C)cc1)c1nnnn1C(C)(C)CC (stereo not drawn)	?	137%	10µM*	13µM*	-5%	-1%
SMILES	AmpC inh detg	Pf growth 96h	HCV inhibitor	Pf growth 48h	AMA1-RON2 inh	AmpC no deterg
COc1cc(NC(=O)c2cc3c(=O)oc4ccc(C)cc4c3s2)cc(OC)c1OC	-10%	.	.	.	.	.
CC(=O)Nc1ccc(S(=O)(=O)N2CCN=C2SCc2ccc([N+](=O)[O-])cc2)cc1	-5%	?	10µM*	?	-6%	3%
COc1ccc(C2c3c(ncn(Cc4ccco4)c3=N)Oc3ccc4ccccc4c32)cc1 (stereo not drawn)	7%	?	?	?	-2%[11.6 µM]	-28%
Cc1cccc(NC(=O)Cn2c(=O)n(Cc3ccc4c(c3)OCO4)c(=O)c3oc4ccccc4c32)c1C	0%	.	.	.	.	.
CC(C)N1C(=O)NC(=O)C2(Cc3cc([N+](=O)[O-])ccc3N(C)C2c2ccccc2)C1=O (stereo not drawn)	-12%	12µM*	?	?	-8%	-33%
Cc1nn(-c2ccccc2)c2c1C(O)n1c(nc3ccccc31)S2 (stereo not drawn)	-6%	-15%	11µM*	1.7µM*	-2%	9%
Cc1cccc(OC(C)C(=O)Nc2cc(S(=O)(=O)N3CCCCC3)ccc2C)c1 (stereo not drawn)	-5%	?	?	9.3µM*	-18%	0%
OCCN1CCN(CC/C=C2/c3ccccc3CSc3ccccc32)CC1	.	.	?	.	-19%	.
COc1ccc(NC(=O)c2cccc(N3CCCS3(=O)=O)c2)cc1OC	3%	.	.	.	.	.
CCCOc1nc2c(c(=O)n(C)c(=O)n2C)n1Cc1cccc2ccccc12	?	.	?	13µM*	-1%	-7%
Cc1ccc(/C=C2\CCC3=C2OC(N)=C(C#N)C3c2ccc(C)cc2)cc1 (stereo not drawn)	-11%	?	?	?	7%	-46%
COC(=O)C1=C(c2cccc(OCc3ccccc3)c2)C[C@@H]2CC[C@H]1N2C(=O)NCc1ccc(F)cc1	0%	9.3µM*	?	12µM*	-2%	-3%
Cc1cccc2cc(-c3ccccc3)c(-c3ccccc3)c[n+]12	-18%	1.3µM*	?	1.9µM*	-9%	-14%
C/C(=N\N1CCN(Cc2ccc(Cl)cc2)CC1)c1ccc([N+](=O)[O-])cc1	-3%	-1%	11µM*	-6%	?	32%
CCN(CC)CCNc1nc(SC)nc2sc3c(c12)CCN(C)C3	5%	?	?	?	-8%	29%
